Compound: C#CCNC(=O)CCSSCCC(=O)NCCc1ccc(C=O)c(C=O)c1
Assay: lysine labeling ratio R10:1 (500 µM / 50 µM probe), SILAC-ABPP in living cells; higher = lower intrinsic lysine reactivity toward the probe, active = 2 or less
Details: HeLa; probe concentrations 500 vs 50 µM
Summary of the method: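 Forward and reverse SILAC label swaps were used with living light and heavy HeLa cells in PBS at room temperature, which were given an alkyne-tagged, disulfide-linked lysine probe at 50 µM or 500 µM. R is the per-lysine filtered median high-probe/low-probe MS1 peptide ratio, with the median then taken across both swap directions. Values are limited to 20.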

UniProt Q15149, sequence (Q15149 whole entry): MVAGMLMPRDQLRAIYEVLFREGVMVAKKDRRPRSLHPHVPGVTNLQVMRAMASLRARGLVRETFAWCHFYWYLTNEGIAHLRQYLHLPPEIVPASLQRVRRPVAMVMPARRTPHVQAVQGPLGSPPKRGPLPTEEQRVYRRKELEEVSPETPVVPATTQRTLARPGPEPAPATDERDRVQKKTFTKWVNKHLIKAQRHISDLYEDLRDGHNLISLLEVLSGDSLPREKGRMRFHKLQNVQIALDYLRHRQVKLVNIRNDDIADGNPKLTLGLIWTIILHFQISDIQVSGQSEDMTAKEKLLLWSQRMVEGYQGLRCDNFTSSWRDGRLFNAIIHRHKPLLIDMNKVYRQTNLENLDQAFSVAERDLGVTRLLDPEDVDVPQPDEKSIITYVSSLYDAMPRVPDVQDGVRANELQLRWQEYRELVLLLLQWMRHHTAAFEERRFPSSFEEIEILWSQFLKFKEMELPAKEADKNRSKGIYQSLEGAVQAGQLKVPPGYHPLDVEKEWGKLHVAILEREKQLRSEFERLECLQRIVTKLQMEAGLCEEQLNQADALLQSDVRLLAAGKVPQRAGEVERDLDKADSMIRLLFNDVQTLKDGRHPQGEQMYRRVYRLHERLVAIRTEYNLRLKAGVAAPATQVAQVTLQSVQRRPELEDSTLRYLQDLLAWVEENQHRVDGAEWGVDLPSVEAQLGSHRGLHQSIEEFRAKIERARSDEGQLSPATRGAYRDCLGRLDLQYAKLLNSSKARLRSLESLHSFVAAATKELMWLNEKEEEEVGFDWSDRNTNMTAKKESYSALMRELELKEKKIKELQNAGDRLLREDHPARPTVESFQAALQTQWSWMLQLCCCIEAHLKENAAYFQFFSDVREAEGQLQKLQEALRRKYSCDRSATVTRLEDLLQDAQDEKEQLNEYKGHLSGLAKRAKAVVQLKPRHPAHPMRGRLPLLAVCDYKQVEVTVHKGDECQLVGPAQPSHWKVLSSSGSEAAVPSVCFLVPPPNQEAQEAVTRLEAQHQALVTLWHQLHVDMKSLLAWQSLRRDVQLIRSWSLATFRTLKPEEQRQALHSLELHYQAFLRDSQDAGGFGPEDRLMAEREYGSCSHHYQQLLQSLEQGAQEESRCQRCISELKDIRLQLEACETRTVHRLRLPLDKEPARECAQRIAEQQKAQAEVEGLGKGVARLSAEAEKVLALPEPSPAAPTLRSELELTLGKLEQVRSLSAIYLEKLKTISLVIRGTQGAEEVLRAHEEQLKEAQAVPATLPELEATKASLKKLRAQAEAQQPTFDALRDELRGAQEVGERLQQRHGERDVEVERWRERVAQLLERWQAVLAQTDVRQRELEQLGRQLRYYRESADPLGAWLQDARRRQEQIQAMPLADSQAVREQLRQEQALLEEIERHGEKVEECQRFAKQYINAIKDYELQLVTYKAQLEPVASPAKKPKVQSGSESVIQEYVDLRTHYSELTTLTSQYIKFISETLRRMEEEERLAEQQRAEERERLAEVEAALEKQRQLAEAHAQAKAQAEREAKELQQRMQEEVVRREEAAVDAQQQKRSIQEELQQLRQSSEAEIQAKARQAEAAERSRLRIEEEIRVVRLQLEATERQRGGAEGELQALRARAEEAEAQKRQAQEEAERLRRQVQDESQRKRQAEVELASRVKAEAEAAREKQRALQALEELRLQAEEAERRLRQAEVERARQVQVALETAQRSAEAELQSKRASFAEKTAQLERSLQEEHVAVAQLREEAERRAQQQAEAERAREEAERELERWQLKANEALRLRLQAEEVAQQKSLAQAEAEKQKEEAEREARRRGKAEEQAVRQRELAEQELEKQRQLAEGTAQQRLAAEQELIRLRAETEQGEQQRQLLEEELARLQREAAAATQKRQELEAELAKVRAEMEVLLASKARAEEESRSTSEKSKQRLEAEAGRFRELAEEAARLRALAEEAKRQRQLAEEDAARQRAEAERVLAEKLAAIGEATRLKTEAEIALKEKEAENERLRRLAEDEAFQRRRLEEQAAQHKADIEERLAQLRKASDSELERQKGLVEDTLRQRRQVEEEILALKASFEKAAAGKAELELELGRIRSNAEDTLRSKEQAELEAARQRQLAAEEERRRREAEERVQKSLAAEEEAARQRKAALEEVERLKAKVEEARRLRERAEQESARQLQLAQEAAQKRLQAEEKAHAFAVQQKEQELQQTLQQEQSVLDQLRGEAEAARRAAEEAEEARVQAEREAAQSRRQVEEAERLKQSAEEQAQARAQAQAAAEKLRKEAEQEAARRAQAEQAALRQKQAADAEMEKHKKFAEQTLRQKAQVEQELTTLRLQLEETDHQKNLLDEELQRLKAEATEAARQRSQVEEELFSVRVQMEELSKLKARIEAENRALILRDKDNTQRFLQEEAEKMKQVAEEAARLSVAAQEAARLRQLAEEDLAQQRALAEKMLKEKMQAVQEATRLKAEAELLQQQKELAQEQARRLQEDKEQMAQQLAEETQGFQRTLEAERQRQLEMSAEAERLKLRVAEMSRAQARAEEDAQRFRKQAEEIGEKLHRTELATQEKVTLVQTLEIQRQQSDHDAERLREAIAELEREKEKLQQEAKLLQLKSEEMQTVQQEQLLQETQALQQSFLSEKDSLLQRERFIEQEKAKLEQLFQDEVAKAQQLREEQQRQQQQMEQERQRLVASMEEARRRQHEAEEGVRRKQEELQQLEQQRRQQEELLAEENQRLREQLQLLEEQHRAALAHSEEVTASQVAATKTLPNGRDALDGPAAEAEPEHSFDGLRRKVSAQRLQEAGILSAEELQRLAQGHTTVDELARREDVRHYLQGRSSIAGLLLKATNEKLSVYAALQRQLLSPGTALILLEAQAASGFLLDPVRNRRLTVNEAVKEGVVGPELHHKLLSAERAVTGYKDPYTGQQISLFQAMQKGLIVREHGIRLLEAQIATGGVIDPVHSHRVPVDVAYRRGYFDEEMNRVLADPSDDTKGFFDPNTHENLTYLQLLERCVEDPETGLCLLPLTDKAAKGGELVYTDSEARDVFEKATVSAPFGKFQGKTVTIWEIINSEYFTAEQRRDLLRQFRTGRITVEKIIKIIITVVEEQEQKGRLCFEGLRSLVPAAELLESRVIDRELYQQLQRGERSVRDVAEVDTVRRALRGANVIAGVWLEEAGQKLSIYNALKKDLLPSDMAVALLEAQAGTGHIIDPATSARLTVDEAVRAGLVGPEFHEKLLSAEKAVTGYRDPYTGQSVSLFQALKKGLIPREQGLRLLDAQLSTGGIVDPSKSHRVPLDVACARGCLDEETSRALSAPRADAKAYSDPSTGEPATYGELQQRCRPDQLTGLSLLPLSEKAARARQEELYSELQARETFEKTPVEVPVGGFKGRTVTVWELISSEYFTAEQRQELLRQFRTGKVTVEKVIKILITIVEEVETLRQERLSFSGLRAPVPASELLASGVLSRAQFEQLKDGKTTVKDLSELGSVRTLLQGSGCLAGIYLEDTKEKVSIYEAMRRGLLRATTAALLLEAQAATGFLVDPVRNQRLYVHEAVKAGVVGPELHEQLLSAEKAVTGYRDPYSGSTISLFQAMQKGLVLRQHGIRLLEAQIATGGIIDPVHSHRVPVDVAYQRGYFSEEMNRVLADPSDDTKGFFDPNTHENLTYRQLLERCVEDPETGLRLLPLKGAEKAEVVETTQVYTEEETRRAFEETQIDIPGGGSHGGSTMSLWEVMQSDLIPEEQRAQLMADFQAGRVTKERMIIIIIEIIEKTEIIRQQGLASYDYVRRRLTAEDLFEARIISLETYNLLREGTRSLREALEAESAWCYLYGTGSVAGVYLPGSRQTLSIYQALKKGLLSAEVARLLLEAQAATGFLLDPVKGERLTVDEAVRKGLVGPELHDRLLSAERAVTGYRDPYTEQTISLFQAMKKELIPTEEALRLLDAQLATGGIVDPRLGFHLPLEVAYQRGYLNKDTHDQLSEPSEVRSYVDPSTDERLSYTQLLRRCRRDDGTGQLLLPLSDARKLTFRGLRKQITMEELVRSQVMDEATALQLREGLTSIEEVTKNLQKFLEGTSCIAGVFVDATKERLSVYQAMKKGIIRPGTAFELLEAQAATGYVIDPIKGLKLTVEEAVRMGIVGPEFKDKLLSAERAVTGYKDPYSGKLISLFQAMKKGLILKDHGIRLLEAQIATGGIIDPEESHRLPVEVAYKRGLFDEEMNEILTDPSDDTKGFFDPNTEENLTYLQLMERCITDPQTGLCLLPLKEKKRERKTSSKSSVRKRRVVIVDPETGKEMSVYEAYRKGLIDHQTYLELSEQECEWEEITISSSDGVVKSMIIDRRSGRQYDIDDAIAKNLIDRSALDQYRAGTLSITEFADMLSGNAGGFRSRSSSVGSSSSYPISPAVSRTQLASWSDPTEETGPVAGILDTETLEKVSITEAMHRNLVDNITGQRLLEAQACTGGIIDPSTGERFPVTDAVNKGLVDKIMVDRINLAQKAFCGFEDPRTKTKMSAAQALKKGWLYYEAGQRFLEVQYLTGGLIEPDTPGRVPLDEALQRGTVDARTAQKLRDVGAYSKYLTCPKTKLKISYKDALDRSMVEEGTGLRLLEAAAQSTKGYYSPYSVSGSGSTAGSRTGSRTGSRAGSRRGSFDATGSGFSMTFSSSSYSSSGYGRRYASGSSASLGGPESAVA
UniProt Q9Y6W5, sequence (Q9Y6W5 whole entry): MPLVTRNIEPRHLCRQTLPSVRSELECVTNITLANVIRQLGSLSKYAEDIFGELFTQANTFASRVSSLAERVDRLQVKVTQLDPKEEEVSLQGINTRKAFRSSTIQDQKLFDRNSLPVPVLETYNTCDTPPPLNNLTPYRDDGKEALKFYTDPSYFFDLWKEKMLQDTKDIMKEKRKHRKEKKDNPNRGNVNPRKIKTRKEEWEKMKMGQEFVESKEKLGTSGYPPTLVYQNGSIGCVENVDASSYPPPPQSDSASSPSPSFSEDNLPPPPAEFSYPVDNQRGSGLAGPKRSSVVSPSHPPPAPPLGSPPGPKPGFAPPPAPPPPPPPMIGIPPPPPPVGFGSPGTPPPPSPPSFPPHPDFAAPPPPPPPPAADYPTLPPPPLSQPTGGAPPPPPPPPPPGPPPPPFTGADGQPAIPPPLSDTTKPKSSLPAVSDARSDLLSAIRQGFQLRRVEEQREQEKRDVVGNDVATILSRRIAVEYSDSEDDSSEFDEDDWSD

Lysine labeling ratio R10:1, active:
SPTAN1 (lysine site: K2000) (UniProt Q13813) 0.553, WASF2 (lysine site: K109) (UniProt Q9Y6W5) 1.24, IARS (lysine site: K132) (UniProt P41252) 1.68, ILF3 (lysine site: K214) (UniProt Q12906) 1.16, AHNAK (lysine site: K128) (UniProt Q09666) 1.37, UniProt Q9NYQ6 (lysine site: K324) 0.873, UniProt P50281 (lysine site: K337) 1.7, SLC1A4 (lysine site: K239) (UniProt P43007) 1.94, MARS (lysine site: K729) (UniProt P56192) 1.58

Lysine labeling ratio R10:1, inactive:
G6PD (lysine site: K360) (UniProt P11413) 2.07, UniProt Q15149 (lysine site: K2396) 2.3, UniProt Q15149 (lysine site: K3384) 4.26, LGALS1 (lysine site: K64) (UniProt P09382) 3.47, TFRC (lysine site: K128) (UniProt P02786) 6.74, CCT8 (lysine site: K400) (UniProt P50990) 4.01, CAPZB (lysine site: K95) (UniProt P47756) 3.24, VIM (lysine site: K188) (UniProt P08670) 11.1, ITGA3 (lysine site: K161) (UniProt P26006) 5.16, PGK1 (lysine site: K30) (UniProt P00558) 2.54, UniProt P48047 (lysine site: K60) 2.17, UniProt Q9Y653 (lysine site: K215) 4.06, TCP1 (lysine site: K199) (UniProt P17987) 4.14, UniProt P62913 (lysine site: K154) 2.92
